# From PubChem BioAssay
# OPRK1 antag MB – antagonists of human kappa opioid receptor OPRK1, Maybridge library; Kappa-type opioid receptor (Homo sapiens), P41145; OPRK1 cells, antagonist mode, fluorescence readout; inhibition, % at 9 µM; hit rate 0.4% among 16,000; in the data active = inhibition above about 50%
# TLR4-MyD88 inh – inhibitors of human TLR4-MyD88 binding. Cell-based TLR4-MyD88 binding inhibition assay. inhibition, % at 10 µM. hit rate 0.06% among 16,000. AID 811, 2007. Toll-like receptor 4 (Homo sapiens), O00206; in the data active = inhibition above about 45%
# Target sequence (O00206 whole entry, looked up): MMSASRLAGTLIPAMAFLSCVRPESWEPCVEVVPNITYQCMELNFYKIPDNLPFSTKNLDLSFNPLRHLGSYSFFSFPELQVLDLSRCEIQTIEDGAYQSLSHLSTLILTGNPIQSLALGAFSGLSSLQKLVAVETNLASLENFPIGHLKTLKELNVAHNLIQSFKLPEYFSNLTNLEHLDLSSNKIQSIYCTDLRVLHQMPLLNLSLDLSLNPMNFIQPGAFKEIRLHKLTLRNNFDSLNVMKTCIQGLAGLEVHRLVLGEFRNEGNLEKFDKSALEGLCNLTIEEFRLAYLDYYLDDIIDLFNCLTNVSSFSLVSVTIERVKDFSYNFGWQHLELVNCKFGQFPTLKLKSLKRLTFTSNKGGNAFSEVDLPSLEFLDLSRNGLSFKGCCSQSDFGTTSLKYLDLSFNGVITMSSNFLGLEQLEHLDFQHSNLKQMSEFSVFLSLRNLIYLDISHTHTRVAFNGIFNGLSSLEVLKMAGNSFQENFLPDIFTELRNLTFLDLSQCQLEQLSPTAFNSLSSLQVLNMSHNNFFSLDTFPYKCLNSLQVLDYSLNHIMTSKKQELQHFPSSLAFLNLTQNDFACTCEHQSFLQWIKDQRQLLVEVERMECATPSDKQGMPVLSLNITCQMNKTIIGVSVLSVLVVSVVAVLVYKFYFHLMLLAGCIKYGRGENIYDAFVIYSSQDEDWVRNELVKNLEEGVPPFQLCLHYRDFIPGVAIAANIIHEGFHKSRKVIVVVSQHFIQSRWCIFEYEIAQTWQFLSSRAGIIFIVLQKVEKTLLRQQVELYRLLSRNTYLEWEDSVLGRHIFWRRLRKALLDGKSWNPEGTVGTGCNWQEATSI
# S1P1 ag – activates the human S1P1 receptor. activation, % at 4.5 µM. AID 1044, 2008. S1P1 agonist cell-based reporter assay. Sphingosine 1-phosphate receptor 1 (Homo sapiens), P21453. hit rate 1.5% among 16,000; in the data active = activation above about 80%
# NOTCH ag – agonists of NOTCH signaling; NOTCH signaling luciferase reporter cells, luminescence; activation, % at 2.5 µM; hit rate 0.4% among 15,000; AID 434982, 2010; in the data active = activation above about 2.2%
# PME-1 Maybr inh – inhibitors of human PME-1 in Maybridge library | recombinant PME-1, FP-Rh probe fluorescence polarization | AID 2291, 2010 | hit rate 0.5% among 16,000 | inhibition, % at 9 µM | Protein phosphatase methylesterase 1 (Homo sapiens), Q9Y570; in the data active = inhibition above about 30%
# Hits are given with their value; - = inactive; . = no result shown. In the library only some 2.6% were active in any assay of this set; here they are far more common.
SMILES,OPRK1 antag MB,TLR4-MyD88 inh,S1P1 ag,NOTCH ag,PME-1 Maybr inh
O=C(Cn1c2c(c(=O)n3ncnc13)CCC2)N/N=C/c1cccs1,-,-,-,-,-
CCCc1c(OCCCOc2ccc3c(=O)c(-c4ccccc4)coc3c2)ccc(C(C)=O)c1O,-,-,95,-,-
CCOC(=O)c1ccc(-n2nnc(/C=C/C=C/N3CCOCC3)n2)cc1,-,-,-,-,-
CCCOc1ccc(NC(C)=O)cc1,-,-,-,5.0,-
O=C(C(O)C(O)C(=O)N1CCCC1)N1CCCC1 (configuration not stated),-,-,-,-,-
COc1ccccc1NS(=O)(=O)c1ccccc1[N+](=O)[O-],-,-,-,-,-
CCOC(=O)c1cc(C(=O)OC)c(C)nc1N1CCC(NC2CCCCC2O)CC1 (configuration not stated),92,-,-,-,-
CC(=O)c1ccc(Cl)c(-n2cccc2)c1,-,-,-,-,-
COc1cc2ncnc(NNS(=O)(=O)c3cc(C)c(Cl)cc3C)c2cc1OC,-,-,-,-,32
Cc1nc(-c2ccccc2)sc1C(=O)NNC(=O)c1cccc2ccccc12,-,-,-,-,-
CC(C)=N/N=C1\NC(=O)C(C)S1 (configuration not stated),-,-,-,-,-
N#C/C(=N\Nc1ccc(OC(F)(F)F)cc1)C(=O)c1ccsc1,-,-,107,-,-
Cn1c2c(c(=O)n3ncnc13)CCCC2,-,-,91,-,-
O=C1CS/C(=N/N=C/c2ccn[nH]2)N1,-,-,-,-,-
CCN(c1ccccc1)S(=O)(=O)c1cc([N+](=O)[O-])ccc1N,-,-,100,-,-
Cc1nn(-c2ccccc2)c(C)c1C(=O)Oc1ccccc1,-,-,-,-,-
CC(=O)Nc1cccc(OCCOc2cccc(NC(C)=O)c2)c1,-,-,-,-,-
Cc1csc2ncnc(NCCc3ccc(Cl)cc3)c12,-,-,102,-,-
COc1cc2c(=O)oc(-c3cccc(C(F)(F)F)c3)nc2c(OC)c1OC,-,-,-,-,-
O=C(Cc1ccccc1F)NCCc1c[nH]c2ccccc12,-,-,-,-,-
CC(=NCCc1ccccc1)C1CCOC1=O (configuration not stated),-,-,114,-,-
c1ccc2c(c1)-c1ccccc1C2c1ccncc1,-,-,-,2.3,-
Cc1sc(-c2ccccc2)nc1CC(=O)NNC(=O)c1cccc(OC(F)(F)F)c1,-,-,-,2.5,-
COCCCNC(=S)N/N=C/C=C/c1ccccc1,-,-,-,-,-
CCOC(=O)/C(C#N)=C/NCCc1ccncc1,-,-,-,-,-
SMILES,OPRK1 antag MB,TLR4-MyD88 inh,S1P1 ag,NOTCH ag,PME-1 Maybr inh
CCOC(=O)c1cc(-c2ccc(Cl)cc2)[nH]c(=O)c1C#N,-,-,-,-,-
CNC(=O)n1nc(C)c(Cc2csc3ccc(Cl)cc23)c1C,-,-,-,-,48
O=C(CC(C[N+](=O)[O-])c1ccc(Cl)cc1)c1ccccc1 (configuration not stated),-,-,-,-,-
Cc1cc(C(=O)O/N=C(\N)c2ccc(C(C)(C)C)cc2)no1,-,-,90,-,-
O=C(O)c1ccccc1C(=O)c1ccc(Sc2ccccc2)c([N+](=O)[O-])c1,-,-,-,-,-
C=CCn1c(-c2sc3nnc(-c4ccccc4)c(-c4ccccc4)c3c2N)n[nH]c1=S,57,-,-,-,-
CCCS(=O)(=O)/C(C#N)=N/Nc1cc(C(F)(F)F)cc(C(F)(F)F)c1,-,-,117,-,-
Cc1cc(S(=O)(=O)NNc2ncnc3c2cnn3C)c(C)cc1Cl,-,-,-,-,-
Cc1cc(/C(N)=N/OC(=O)c2ccno2)no1,-,-,-,-,-
CN1c2ccccc2C(O)=C(C(=O)Nc2ccc(OC(F)(F)F)cc2)S1(=O)=O,-,-,-,-,-
CSc1sccc1/C=C(/C#N)C(=O)c1ccco1,-,-,-,-,-
COc1ccccc1NS(=O)(=O)c1ccc(Cl)s1,-,-,-,.,32
CCOC(=O)/C(=N\O)C1=CSC2=NNC(C)(C)N12,-,-,94,-,-
CCCCCC[n+]1ccccc1/C=C/c1ccc(N(C)C)cc1,72,64,113,-,-
CCOC(=O)c1cc(NC(=O)Nc2cccc(Cl)c2)ccc1Oc1cncc(Cl)c1,-,-,80,-,-
O=C(N/N=C/c1cc(Cl)cc(Cl)c1O)C(=O)Nc1ccc(Cl)c(Cl)c1,-,-,-,4.1,-
N#C/C(=N\Nc1ccccc1Cl)S(=O)(=O)c1ccc(Cl)cc1,-,-,112,-,-
O=C(Cc1csc2ccccc12)Nc1ccc(F)cc1,-,-,-,-,58
COc1c(Cl)cc(Cl)cc1-c1csc(NC(=O)C(Cl)(Cl)Cl)n1,-,-,89,-,-
Cc1ccc([N+](=O)[O-])cc1S(N)(=O)=O,-,-,-,-,-
O=C(Cc1ccccc1)NC1CCN(C(=O)Cc2ccccc2)CC1,-,-,-,-,-
CC(ONC(=O)c1cc(C(F)(F)F)cc(C(F)(F)F)c1)C(=O)Nc1ccc(Cl)cc1 (configuration not stated),-,-,110,-,-
Cc1nn(C(=O)c2cc(C)n(-c3ccccc3)n2)c(C)c1Br,-,-,-,-,41
Cc1nc(C)c(-c2ccnc(C34CC5CC(CC(C5)C3)C4)n2)o1,-,-,-,-,-
COc1c(Cl)cc(Cl)c(OC)c1C(=O)NNC(=S)NC(C)(C)C,-,-,-,-,-
SMILES,OPRK1 antag MB,TLR4-MyD88 inh,S1P1 ag,NOTCH ag,PME-1 Maybr inh
CCOC(=O)c1cc(N2C(=O)c3ccccc3C2=O)ccc1N1CCCCC1,-,-,-,-,-
COc1ccc(/C=C(\C#N)S(=O)(=O)c2ccccc2Cl)s1,-,-,-,-,-
O=C1c2ccc(Cl)c3c(N4CCSCC4)ccc(c23)C(=O)N1c1ccccc1,58,-,-,-,-
Cc1csc2ncnc(NNC(=O)c3ccc(Cl)cc3)c12,-,-,-,-,-
CCCCc1ccc(NC(=O)CSc2nc(C3CCCCC3)c(C#N)c(=O)[nH]2)c(C)c1,-,-,-,-,-
CNC(=O)Cc1csc2ccc(Cl)cc12,-,-,-,-,-
N#CC(C#N)=NNc1ccc2c(c1)OCCO2,-,-,94,-,-
CCOC(=O)c1cc(C#N)c(N2CCC(C(=O)OCC)CC2)nc1C(F)(F)F,-,-,-,.,-
N#C/C(=C\Nc1ccc(OC(F)(F)F)cc1)C(=O)c1cccs1,-,-,-,-,-
c1csc(-c2ccc(-c3nn[nH]n3)s2)c1,-,-,-,-,-
O=c1c(Nc2ccc(OC(F)(F)F)cc2)c(Nc2ccc(OC(F)(F)F)cc2)c1=O,-,-,-,-,30
CC(=O)c1ccc(Sc2cccc(C(F)(F)F)c2)c([N+](=O)[O-])c1,-,-,-,-,32
Cc1nnc(SCC(=O)Nc2cccc(C(F)(F)F)c2)n1-c1ccc2c(c1)OCCO2,-,-,-,-,-
CCCCNc1ccc2c3c(cccc13)C(=O)N(CCCC)C2=O,89,55,-,-,-
CS(=O)(=O)/C(C#N)=C\c1ccc(Cl)s1,57,-,-,-,-
